# Compound activity: PubChem, The Scripps Research Institute Molecular Screening Center
# Only some compounds are listed: those with a hit (about 1.8% of all), similar ones and a draw of the others.
# LYPLA2 counter: LYPLA2 inhibitors, primary screen, counter-screen for PME1 inhibitor project, biochemical, fluorescence polarization, FP-Rh probe ABPP; recombinant LYPLA2; inhibition, % at 5.9 µM; 0.38% of 320,000 active; AID 2177, 2009;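 active = inhibition above the screen-wide mean plus 3 SD, limit set per campaign, cut at about 26% in these data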;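 note: 0% = LYPLA2 with DMSO and 100% = wells lacking LYPLA2 enzyme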
# Target sequence (O95372 whole entry, looked up): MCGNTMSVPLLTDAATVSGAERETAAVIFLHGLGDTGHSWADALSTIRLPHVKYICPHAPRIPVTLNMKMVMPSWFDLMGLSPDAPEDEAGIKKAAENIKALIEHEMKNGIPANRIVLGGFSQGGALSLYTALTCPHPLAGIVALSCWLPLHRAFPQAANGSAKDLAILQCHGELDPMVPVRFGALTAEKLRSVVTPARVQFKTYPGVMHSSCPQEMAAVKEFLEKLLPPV
# LYPLA1 inh: LYPLA1 inhibitors, primary screen, counter-screen for PME1 inhibitor project, biochemical, fluorescence polarization, FP-Rh probe ABPP; inhibition, % at 5.9 µM; recombinant LYPLA1; AID 2174, 2009; 0.16% of 320,000 active;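 active = inhibition above the mean of all tested compounds plus 3 SD, set per campaign, cut at about 14% in these data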;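 note: inhibitors block serine hydrolase probe labeling of LYPLA1 so polarization falls; 0% = enzyme with DMSO and 100% = wells lacking LYPLA1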
# PME-1 inh: PME-1 inhibitors via competitive probe labeling, primary screen, biochemical, fluorescence polarization, FP-Rh probe, HTS | Protein phosphatase methylesterase 1 (Homo sapiens), Q9Y570 | inhibition, % at 5.9 µM | AID 2130, 2009 | 0.53% of 320,000 active | recombinant PME-1;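 active = inhibition above the campaign mean of all compounds plus 3 SD, cut at about 26% in these data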;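 note: competitive labeling of PME-1 active site by serine hydrolase directed probe; 0% = PME-1 with DMSO and 100% = wells lacking PME-1 enzyme; inhibitors block probe labeling so polarization falls and inhibition rises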
# Target sequence (Q9Y570 whole entry, looked up): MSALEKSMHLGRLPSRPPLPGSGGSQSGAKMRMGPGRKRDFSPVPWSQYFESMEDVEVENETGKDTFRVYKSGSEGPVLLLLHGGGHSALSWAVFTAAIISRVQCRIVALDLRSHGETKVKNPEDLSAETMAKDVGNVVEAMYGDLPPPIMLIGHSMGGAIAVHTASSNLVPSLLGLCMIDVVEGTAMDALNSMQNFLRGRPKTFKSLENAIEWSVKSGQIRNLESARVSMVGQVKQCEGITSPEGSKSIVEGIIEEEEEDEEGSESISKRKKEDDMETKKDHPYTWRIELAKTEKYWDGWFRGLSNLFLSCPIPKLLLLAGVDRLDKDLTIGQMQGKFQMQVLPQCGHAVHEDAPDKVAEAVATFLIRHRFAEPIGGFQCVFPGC
# Fam108B inh: mouse Fam108B serine hydrolase inhibitors, primary screen, counter-screen for RBBP9 inhibitor project, biochemical, fluorescence polarization; recombinant Fam108B, FP-Rh probe fluorescence polarization; inhibition, % at 9.51 µM; 0.33% of 300,000 active;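 active = inhibition above the screen mean inhibition plus 3 SD, computed separately per campaign, cut at about 18% in these data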;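 note: inhibitors lower polarization as less probe binds the enzyme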
# GSTO1 counter: inhibitors of recombinant GSTO1, primary screen, counter-screen for RBBP9 inhibitor project, biochemical, fluorescence polarization; Glutathione S-transferase omega-1 (Homo sapiens), P78417; activity-based probe fluorescence polarization; inhibition, % at 5.96 µM; 1.1% of 300,000 active;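 active = inhibition above the campaign mean inhibition plus 3 SD, cut at about 35% in these data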;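 note: 0% = GSTO1-1 with DMSO and 100% = wells lacking GSTO1-1 enzyme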
# PAD4 FP inh: human PAD4 inhibitors, primary screen, biochemical, fluorescence polarization, 1536-well format. Protein-arginine deiminase type-4 (Homo sapiens), Q9UM07. recombinant PAD4, RCA probe fluorescence polarization. inhibition, % at 6.36 µM. 0.41% of 330,000 active;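 active = percent inhibition above a cutoff equal to the mean of all tested compounds plus 3 SD, cut at about 15% in these data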;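 note: 0% = PAD4 with RCA probe and DMSO and 100% = probe without PAD4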
# PAD4 FP conf: human PAD4 inhibitors, confirmation, biochemical, fluorescence polarization. shares compounds with PAD4 FP inh. recombinant PAD4, RCA probe fluorescence polarization. inhibition, % at 6.36 µM. 28% of 1,200 active;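 active = mean inhibition across replicates above the hit cutoff set by the earlier primary screen, cut at about 15% in these data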;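 note: inhibitors block active-site labeling by the probe so polarization falls; 0% = PAD4 with probe and DMSO and 100% = probe without PAD4 enzyme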
# * = called active by the depositor; . = no result given.
SMILES,LYPLA2 counter,LYPLA1 inh,PME-1 inh,Fam108B inh,GSTO1 counter,PAD4 FP inh,PAD4 FP conf
Cc1ccc(C)c(-n2nnnc2Sc2nnnn2-c2ccccc2)c1,3,-1,-4,-1,-2,18*,25*
Cc1noc(C)c1S(=O)(=O)N(C)C[C@H]1Oc2c(NS(=O)(=O)c3cn(C)cn3)cccc2C(=O)N([C@H](C)CO)C[C@@H]1C,.,.,.,.,.,37*,6
CC(=O)Nc1ccc(NC(=O)C(C)Oc2ccc(Cl)cc2Cl)cc1 (stereo not drawn),1,1,8,1,2,-4,.
COC(=O)N/N=C1/C/C(=N\NC(=O)OC)c2ccccc21,-4,-2,2,0,17,21*,2
Cc1cc2oc(=O)sc2cc1NS(=O)(=O)c1cccc2cccnc12,-3,-6,3,2,24,34*,19*
O=[N+]([O-])c1cc(S(=O)(=O)Nc2ccccc2)ccc1N1CCN(c2ccc(O)cc2)CC1,20,-1,11,8,-2,1,.
c1ccc(Nc2cc(Nc3ccccc3)[nH]n2)cc1,7,4,7,3,4,31*,8
CC1(C)CC(=O)C(C=Nc2ccc3c(c2)OCO3)=C(O)C1,-1,-2,-3,4,-10,-1,.
COc1ccc(NC(=O)CCCNC(=O)Cn2cnc3sc4c(c3c2=O)CCCC4)c(OC)c1,-2,-2,-3,1,-3,35*,4
Cc1c(C(=O)Oc2ccc(-c3cnc4ccccc4n3)cc2)cccc1[N+](=O)[O-],2,2,-4,-2,-2,62*,57*
CC(=O)c1ccc(NC(=S)Nc2ccc(N3CCOCC3)cc2)cc1,0,-1,3,4,24,20*,2
COc1ccc(CNC(=O)COC(=O)CO/N=C(\C)c2ccc3c(c2)OCO3)cc1,5,-1,-1,-4,5,0,.
C/C(=C\C(=O)c1ccccc1)Nc1ccc(N2CCOCC2)cc1,5,-1,1,0,6,20*,6
COc1ccccc1NS(=O)(=O)c1cccc(C(=O)N2CCN(C(=O)c3ccco3)CC2)c1,2,3,8,.,.,4,.
O=C(O)c1ccc2c3c(ncnc13)-c1ccccc1C2=O,4,10,10,6,18,85*,68*
CCOc1ccc(C(=O)N/N=C/c2ccc(-c3ccc(S(=O)(=O)Nc4ncccn4)cc3)o2)cc1,-7,-8,-7,-3,-18,-2,.
C(=N\n1cnnc1)/c1ccc2c(c1)OCCO2,3,2,3,0,-2,18*,2
CCOC(=O)C1=C(COC(=O)c2ccc([N+](=O)[O-])s2)NC(=O)NC1C (stereo not drawn),.,.,.,.,.,26*,17*
COc1ccc(-c2cc(C(=O)N3CCCCCC3)c3ccccc3n2)c(OC)c1,3,-2,9,1,6,16*,49*
Cc1nn(-c2cccc(Cl)c2)c2c1C(c1ccncc1)C(C#N)=C(N)O2 (stereo not drawn),3,-2,6,2,7,34*,6
O=C(COc1cc(F)ccc1[N+](=O)[O-])NCCN1C(=O)CSC1=O,.,.,.,.,.,-1,.
Cc1ccc(S(=O)(=O)N2CCOCC2)cc1C(=O)NCc1ccccc1CN1CCCC1,3,-5,-6,.,.,-3,.
CC(C)c1ccc(OCc2nc(-c3ccccn3)no2)c(Br)c1,12,2,-8,-2,-4,20*,-3
CC(=O)N1CC=C2C(C#N)=C(N)C(C#N)(C#N)[C@H](c3ccoc3)[C@H]2C1,7,3,3,8,5,0,.
CC(C)Cn1nc(C(=O)NCc2ccccc2CN2CCCC2)c2ccccc2c1=O,-1,-2,-3,.,.,2,.
SMILES,LYPLA2 counter,LYPLA1 inh,PME-1 inh,Fam108B inh,GSTO1 counter,PAD4 FP inh,PAD4 FP conf
O=C(OCC(=O)N1CCCC1)c1cc([N+](=O)[O-])ccc1Cl,2,2,-4,1,16,-1,.
N#CCc1nc2ccccc2c(=O)[nH]1,5,1,-7,-1,-8,-16,.
COC(=O)c1ccccc1-c1ccc(C(c2c(C)[nH][nH]c2=O)c2c(C)[nH][nH]c2=O)o1,2,0,-3,4,65*,54*,13
CN1CCN(S(=O)(=O)c2cccc(C(=O)Nc3sc4c(c3-c3nc5ccccc5[nH]3)CCCC4)c2)CC1,-10,-11,10,14,33,19*,2
O=[N+]([O-])c1ccc(C2CC(c3ccccc3)=Nc3ccccc3S2)cc1 (stereo not drawn),0,-1,-2,4,3,22*,3
CC1=NN(c2ccc(Cl)cc2)C(=O)C1,-4,-2,8,2,36*,31*,3
CCN(C(=S)Nc1cccnc1)c1ccccc1,4,1,-4,-4,-7,1,.
CN(C)S(=O)(=O)c1cccc(NC(=O)CCCc2nc3ccccc3c(=O)[nH]2)c1,3,2,12,3,-2,29*,7
Cc1cc(OC(=O)c2ccccc2)n(CCC#N)n1,-2,2,4,1,29,40*,1
CCn1cnc2sc(C(=O)Nc3ccccc3OC)c(C)c2c1=O,0,1,0,-2,5,-3,.
CC(=O)c1nc(N2C(=O)CC(Cc3ccccc3)C2=O)sc1C (stereo not drawn),6,2,0,4,2,5,.
COc1ccc(C)cc1Nc1n[n+](C)c(-c2c3ccccc3cc3ccccc23)s1,-1,1,1,-4,7,51*,10
CC(=O)N1CCN(c2ccc(N)cc2)CC1,1,-1,1,.,.,25*,1
O=C1CC(NS(=O)(=O)c2cccs2)CN1c1ccc(Cl)cc1 (stereo not drawn),4,3,5,-1,18,5,.
CC(C)Cc1cc(C(=O)N2CCCC(CCC(=O)N(C)CCc3ccccn3)C2)no1 (stereo not drawn),0,0,-2,-5,0,1,.
CC(=O)N1CCN(c2ccc(S(=O)(=O)N3CCCCC3)cn2)CC1,3,2,-8,-5,-8,-2,.
CCOC(=O)c1sc2nc(CSc3ccccc3)nc(N3CCC(C(N)=O)CC3)c2c1C,0,-1,2,1,-7,40*,-1
C#CCOCCOCCOCCNc1nc(N2CCN(C(=O)[C@H](CCC(=O)O)n3cc(C(N)[C@H](C)CC)nn3)CC2)nc(N2CCN(C(=O)[C@H](Cc3cc4ccccc4[nH]3)n3cc(C(N)[C@H](C)CC)nn3)CC2)n1 (stereo partly drawn),2,0,-2,3,4,27*,10
Cn1nnnc1Sc1ncnc2scc(-c3ccc(Cl)cc3)c12,3,-2,7,.,.,11,.
O=[N+]([O-])c1cc(Br)c(Nc2ccccc2)c([N+](=O)[O-])c1,13,8,18,4,13,18*,20*
